Screening data: PubChem BioAssay, National Center for Advancing Translational Sciences (NCATS)
VDR inhibitor = vitamin D3 receptor (human) inhibition | VDR-SRC2-3 peptide fluorescence polarization, 2 h | P11473 | 400,000 compounds, 0.93% hits | AID 504847 | Potency, µM, inactives show max response, negative = inhibition, usual class: inhibitors
Target sequence (P11473 whole entry, looked up): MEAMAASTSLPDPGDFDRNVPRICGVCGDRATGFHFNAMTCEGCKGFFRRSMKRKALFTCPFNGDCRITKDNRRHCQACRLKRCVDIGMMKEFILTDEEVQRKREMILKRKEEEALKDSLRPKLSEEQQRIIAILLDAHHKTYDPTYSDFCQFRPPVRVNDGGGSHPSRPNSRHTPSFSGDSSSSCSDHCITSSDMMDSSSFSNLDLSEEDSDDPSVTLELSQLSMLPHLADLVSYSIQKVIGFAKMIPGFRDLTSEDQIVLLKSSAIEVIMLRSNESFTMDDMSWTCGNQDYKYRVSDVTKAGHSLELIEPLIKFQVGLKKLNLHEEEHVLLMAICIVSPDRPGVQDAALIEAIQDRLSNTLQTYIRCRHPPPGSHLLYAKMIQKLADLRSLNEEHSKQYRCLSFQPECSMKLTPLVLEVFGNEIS
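Fluorescence polarization assay measuring small-molecule disruption of VDR binding to the coregulator peptide SRC2-3. Compounds were pin-transferred (23 nl) into the reagent mix and incubated 2 h at room temperature before reading.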
Tau fibril ThT = blocks human tau fibril formation measured by thioflavin T | Potency, µM (doses to about 57.4 µM), for inactives: at the top dose activity, negative = inhibition, actives largely listed as inhibitors | P10636 | 270,000 compounds, 2.1% hits | recombinant tau K18 P301L, heparin-induced fibrillization, ThT fluorescence; further: nearly all actives have a fitted effect of over 55% in size
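In this qHTS, human K18 P301L tau is incubated with compound and heparin for 6 hr at 37 C, and Thioflavin T fluorescence then reports fibril load.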
Tau fluor cs = counter-screen for tau fibril formation inhibitors; tau K18 P301L Alexa594 fluorescence, heparin fibrillization; Potency, µM (titrated, usually from 57.7 µM), for inactives: at the top dose activity change, negative = decrease; 280,000 compounds, 0.93% hits; AID 1463; further: nearly all actives have a fitted effect of over 55% in size
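Human tau K18 P301L (15 uM unlabeled, 0.24 uM Alexa 594-labeled) in 100 mM sodium acetate pH 7 with 20 uM heparin, 6 hr at 37 C. ThT 30 uM added, 1 hr ambient; Alexa 594 FP and total fluorescence read at 555/632 nm.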
PLK1 PBD block = PLK1 (human) polo-box domain binding inhibition | P53350 | Plk1 PBD binding of FITC phosphopeptide, fluorescence polarization | Potency, µM, without a hit: max response, negative = inhibition, most hits filed as inhibitors | 360,000 compounds, 2.8% hits; further: series mostly up to about 57 µM; nearly all actives have a fitted effect of over 65% in size
Sfp PPTase inh = blocks B. subtilis Sfp PPTase activity | Q9F4F7 | Biochemical Sfp PPTase activity, qHTS | Potency, µM, without a hit: largest response in the series, negative = inhibition, most hits filed as inhibitors | 310,000 compounds, 3.5% hits | AID 1490;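 further: the enzyme is Sfp with the accession as filed and its product quenches rhodamine fluorescence; 0% = enzyme reaction without inhibitor and -100% = no enzyme wells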
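Fluorescence-quenching assay with 15 nM Sfp, 5 uM rhodamine-CoA and 12.5 uM BHQ-2-labelled ybbR peptide in pH 7.6 Hepes/MgCl2 buffer. Enzyme was pre-incubated with compound for 15 min at room temperature. Rate was taken from the 30-min fluorescence change (525/598 nm).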
Tau fibril FP = inhibitors of human tau fibril formation; P10636; K18 P301L tau heparin fibrillization, Alexa594 FP, 6 h; Potency, µM (titrated, usually from 57.7 µM), for the others: top-dose activity, negative = inhibition, usual class: inhibitors; 280,000 compounds, 0.39% hits; AID 1468; further: nearly all actives have a fitted effect of over 55% in size
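Human K18 P301L fragment (15 uM unlabeled plus 0.24 uM Alexa 594-labeled) in 100 mM sodium acetate pH 7 with compound, aggregation induced by 20 uM heparin for 6 hr at 37 C. ThT (30 uM) added for 1 hr, then Alexa 594 FP read.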
Starred values were filed as active, the others as inactive; u = inconclusive; x = no result shown; [ ] = remark or other dose. Shown are actives, neighbours in structure and some others; about 6% of the full set was active somewhere. The call rests on the fitted dose curve; in most records, active means well fitted curve in the direction sought with a large enough effect; inconclusive means small, poorly fitted or top-dose-only effect, or another doubt; inactive means no such curve, though single readings can be large; an effect the other way counts as inactive or inconclusive. Unless noted, on the % scale 0 is the no-effect control and ±100 the full control effect; potency means the concentration at half of the fitted maximal effect.

SMILES	VDR inhibitor	Tau fibril ThT	Tau fluor cs	PLK1 PBD block	Sfp PPTase inh	Tau fibril FP
C/C(=N/NC(=O)c1nnn(-c2nonc2N)c1CSc1ccc(C)cc1)c1ccncc1	x	x	x	-2%	x	x
COC(=O)c1ccc(Cl)cc1NC(=O)N(Cc1ccc(OC)cc1)C1CCN(C(C)=O)CC1	11%	0%	5%	x	x	6%
O=C(O)CCCN1C(=O)/C(=C\C(Cl)=C\c2ccccc2)SC1=S	135%	x	x	11µM*	-28%	x
O=C(Oc1ccccc1Cl)c1ccccc1	-12%	x	x	0%	x	x
CC1(C)CC(=O)C2=C(C1)NC(=S)C(C#N)C21CCCCC1 (centres undefined)	u	x	u	11µM*	11µM*	u
O=S(=O)(NCC(Nc1ccc(Cl)cc1)c1ccccc1)c1ccccc1 (centres undefined)	3%	8%	8.9µM*[quencher]	-4%	34%	-2%
COc1cccc(/C=N/NC(=O)CCn2nnc3ccccc32)c1	-5%	1%	-2%	7.5µM*	12%	4%
COc1ccc(OC)c(CCNC(=O)c2ccc3c(=O)[nH]c4c(C(=O)NC(C)C)sc(=S)n4c3c2)c1	-24%	x	x	u	u	x
Cc1cc(C)c(NC(=O)CN2C(=O)CCSc3ccc(S(=O)(=O)N4CCCC4)cc32)c(C)c1	9%	0%	-1%	x	x	-9%
Nc1ncnc2c1nc(Br)n2[C@@H]1O[C@H]2COP(=O)(O)O[C@@H]2[C@@H]1O	2%	3%	-2%	x	9%	-5%
Cc1nn(CC(=O)NCCc2ccc(Cl)cc2)c(=O)c2cccn12	u	x	x	27µM*	18%	x
CC(C)CCNC(=O)c1onc(CSc2ccccn2)c1C(=O)NCCC(C)C	u	x	x	27µM*	x	x
Cc1ccc(NC(=O)CC2Nc3cccc4cccc(c34)NC2=O)cc1 (centres undefined)	-22%	14µM*	14µM*[quencher]	x	x	u
O=C(O)c1cc(O)c2c(c1)[C@@H]([C@H]1c3cc(C(=O)O)cc(O)c3C(=O)c3c(O[C@@H]4O[C@H](CO)[C@@H](O)[C@H](O)[C@H]4O)cccc31)c1cccc(O[C@@H]3O[C@H](CO)[C@@H](O)[C@H](O)[C@H]3O)c1C2=O	-20%	x	x	2.7µM*	x	x
C[C@@H]1CN([C@@H](C)CO)S(=O)(=O)c2ccc(Br)cc2O[C@@H]1CN(C)C(=O)c1ccccn1	x	x	x	0%	x	x
CCc1nn(CC(=O)Nc2cccc(C(C)=O)c2)c(=O)c2cc3sccc3n12	-20%	9%	8%	x	x	11%
S=C(NCc1cccs1)Nc1ccccc1	-10%	5%	6%	-9%	-5%	-3%
CCCN(c1c(C)n(C)n(-c2ccccc2)c1=O)S(=O)(=O)c1ccc(C)cc1	9%	-9%	-13%	x	x	-6%
O=c1[nH]c2cc3c(cc2cc1CN(Cc1cccnc1)Cc1nnnn1Cc1ccco1)OCCO3	-4%	-12%	-8%	-21%	16µM*	2%
COc1cc(C(CC(=O)NCc2ccc(F)cc2)N2Cc3ccccc3C2=O)cc(OC)c1OC (centres undefined)	9%	2%	-3%	x	x	2%
COc1ccc(S(=O)(=O)Nc2ccccc2C(=O)NCc2ccco2)cc1	16%	-6%	-6%	11µM*	-6%	-1%
Cc1nc(SCc2nc3ccc(F)cc3[nH]2)c2oc3ccccc3c2n1	9%	x	x	x	x	x
CC1(C)CC(=O)C=C(c2ccc(-c3ccc(OC(F)(F)F)cc3)cc2)C1=O	x	x	x	-5%	x	x
CC(=O)Nc1ccc(SCC(=O)c2cc(C)ccc2C)cc1	-14%	x	x	19µM*	-4%	x
COC(=O)c1c(NC(=O)CN2C(=O)c3ccccc3C2=O)sc(Cc2ccc3c(c2)OCO3)c1C	-2%	-12%	u	-8%	6%	u
SMILES	VDR inhibitor	Tau fibril ThT	Tau fluor cs	PLK1 PBD block	Sfp PPTase inh	Tau fibril FP
COc1ccc(CCNC(=O)CC(Cc2ccc(C)cc2)C(=O)O)cc1OC (centres undefined)	-30%	x	x	24µM*	13%	x
CCOC(=O)c1cnc(-n2nc(C)cc2C)nc1NCCc1ccccc1	-13%	-15%	1%	-1%	50µM*	-3%
CON(c1nc(Cl)nc(N(C)C)n1)S(=O)(=O)c1ccc(C)cc1	-23%	x	x	27µM*	0%	x
CCOC(=O)CNC(=O)O[C@@H]1C(=O)c2cc(OC)ccc2O[C@H]1c1ccc(OC)c(Br)c1	5%	-15%	u	x	22%	-4%
CCN(/C=N/c1sc2c(c1C#N)CCCCC2)CC	-1%	u	-22%	-4%	-10%	u
Cc1c(Cl)cccc1-n1cnc(=O)c2ccccc21	-1%	x	x	8%	x	x
